From the supplement of paper PMC9446081
± gives the standard deviation of the averaged measurements.

System: RNA polymerase
Assay: relative enzymatic activity vs untreated control (fraction); higher = less inhibition
Details: 100 µM; incubation time: 2 h at 37 C
Description: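 In vitro enzymatic inhibition assays (ProFoldin kits) for 12 purified essential E. coli enzymes or complexes, each treated with 218 active antibacterial compounds at 100 µM for 2 h at 37°C. Read-outs were fluorescence or absorbance (phosphate detection, dye binding), converted to activity via standard curves and expressed relative to untreated DMSO controls.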

First: Cc1cn(C2CC(N=[N+]=[N-])C(CO)O2)c(=O)[nH]c1=O (stereo not given)
Second: CC(=O)On1cc(F)c(=O)[nH]c1=O
The relative enzymatic activity of the first is higher: 0.887 ± 0.0091 for the first, 0.746 ± 0.13 for the second.

`CCOC(=O)OC(C)OC(=O)C1N2C(=O)C(NC(=O)C(N)c3ccccc3)C2SC1(C)C.Cl` (stereo not given) and `CC1(C)S[C@@H]2[C@H](NC(=O)[C@H](NC(=O)N3CCNC3=O)c3ccccc3)C(=O)N2[C@H]1C(=O)O` are within error of each other in relative enzymatic activity: 0.803 ± 0.031 for the first, 0.869 ± 0.089 for the second.

`Cn1nnnc1SCC1=C(C(=O)[O-])N2C(=O)C(NC(=O)C(O)c3ccccc3)C2SC1.[Na+]` (stereo not given) and `N[C@@H](C(=O)N[C@@H]1C(=O)N2C(C(=O)O)=C(Cl)CS[C@H]12)c1ccccc1` are within error of each other in relative enzymatic activity: 1.16 ± 0.45 for the first, 0.766 ± 0.036 for the second.

`CNC1C(OC2C(OC3C(O)C(O)C(NC(=N)N)C(O)C3NC(=N)N)OC(C)C2(O)CO)OC(CO)C(O)C1O.O=S(=O)(O)O` (stereo not given) and `CON=C(C(=O)NC1C(=O)N2C(C(=O)OCOC(=O)C(C)(C)C)=C(C=Cc3scnc3C)CSC12)c1csc(N)n1` (stereo not given) are within error of each other in relative enzymatic activity: 0.953 ± 0.083 for the first, 0.872 ± 0.034 for the second.

Going from `COC1(NC(=O)C(C(=O)[O-])c2ccc(O)cc2)C(=O)N2C(C(=O)[O-])=C(CSc3nnnn3C)COC21.[Na+].[Na+]` (stereo not given) to `COc1ccc(Cc2cnc(N)nc2N)cc1OC`, the relative enzymatic activity rises from 0.848 ± 0.071 to 0.9567 ± 0.0054.

First: Nc1c2ccccc2nc2ccccc12
Second: COc1cc(Cc2cnc(N)nc2N)cc(OC)c1OC
The relative enzymatic activity of the first is lower: 0.505 ± 0.016 for the first, 0.887 ± 0.074 for the second.

`O=C1OC(=O)[C@H]2[C@@H]1[C@H]1CC[C@H]2O1` and `O=C(O)c1cn(C2CC2)c2cc(N3CCNCC3)c(F)cc2c1=O` are within error of each other in relative enzymatic activity: 0.888 ± 0.18 for the first, 0.771 ± 0.006 for the second.

For `CN1CCN(c2c(F)cc3c(=O)c(C(=O)O)cn4c3c2OCN4C)CC1`, the relative enzymatic activity was 0.816 ± 0.086.
